# Source: PubChem BioAssay (National Center for Advancing Translational Sciences (NCATS))
# TDP1 cell noCPT – qHTS for Inhibitors of human tyrosyl-DNA phosphodiesterase 1 (TDP1): qHTS in cells in absence of CPT. Potency, µM (top dose mostly 46.2 µM), without a hit: at the highest dose activity change, negative = growth inhibition, actives largely listed as inhibitors. 420,000 compounds, 15% hits. DT40 Tdp1-/- hTDP1 cells, no CPT, ATP luminescence, 48 h; also: potency is read from the fitted curve at half-maximal effect; nearly all actives have a fitted effect of over 55% in size
#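 Compound effects on proliferation are scored in DT40 Tdp1-/-;hTDP1 cells in the absence of CPT. ATP levels (CellTiter-Glo luminescence) are recorded after a ≥48 hr, 37 °C incubation.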
# HT1080 IDH1KD tx – toxicity to HT-1080 IDH1 knockdown cells (counter line); HT-1080 IDH1 knockdown viability, ATP luminescence, 48 h; Potency, µM (highest dose often 46.1 µM), for inactives: at the top dose activity, negative = toxicity, hits mostly cytotoxic; 360,000 compounds, 2% hits; AID 686971;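 also: potency is read from the fitted curve at half-maximal effect; 0% = DMSO wells and -100% = cell-free medium wells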
#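 In this qHTS, HT-1080 cells depleted of IDH1 are exposed for 48 h at 37 °C to compound titrations. Toxicity is scored from CellTiter-Glo luminescence, with DMSO as full viability and medium alone as none.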
# IL1B secr inh – inhibitors of inflammasome signaling (IL-1 beta secretion). THP-1 LPS/ATP IL-1B secretion, AlphaLISA, 16 h; stronger effect = lower value. activity change, % at 57.5 µM. 360,000 compounds, 4.7% hits. AID 743279; in the data active = activity change below about -50%; inconclusive = mostly about -30% to -49%
#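 THP-1 cells pretreated 1 hr with compounds (up to 57.5 uM final), then stimulated with LPS (250 ng/mL final) plus ATP (1.25 mM final); secreted IL-1B measured by AlphaLISA after 16 hr, decreased signal indicating inhibition.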
# TDP1 cell CPT – DT40-hTDP1 cell growth loss with CPT | chicken DT40 Tdp1-/-;hTDP1 cells + 20 nM CPT, ATP luminescence, 48 h | Potency, µM (doses to about 46.2 µM), inactives show at the top dose activity change, negative = growth inhibition, actives largely listed as inhibitors | 420,000 compounds, 12% hits; also: potency is read from the fitted curve at half-maximal effect; nearly all actives have a fitted effect of over 55% in size
#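 Cell growth measured by CellTiter-Glo luminescence after a minimum 48 h, 37 C compound exposure with 20 nM CPT in Tdp1-knockout DT40 cells stably expressing hTDP1, seeded 400/well; qHTS titration format.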
# HT1080-NT tox – kills 2HG-producing HT-1080-NT fibrosarcoma cells; HT-1080-NT fibrosarcoma viability, CellTiter-Glo ATP luminescence, 48 h; Potency, µM (highest dose often 46.1 µM), inactives show top-dose activity, negative = less viability, most hits filed as cytotoxic; 360,000 compounds, 1.6% hits;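 also: NT is the 2HG producing partner of a matched IDH1 knockdown line; potency is read from the fitted curve at half-maximal effect; 0% = DMSO-treated cells and -100% = media-only wells without cells; nearly all actives have a fitted effect of over 55% in size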
#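 Read-out is CellTiter-Glo luminescence after 10 minutes at room temperature, following 48 hours' compound treatment of HT-1080-NT cells (750 cells/well, RPMI, 5% FBS, 37 degrees C).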
# An asterisk follows results filed as active; u = inconclusive; x = no result given; [ ] = remark or other dose. Sampled rows, rich in hits. Any-hit rate of the full collection: about 19%. Unless noted, calls follow the shape of the dose curve; as a rule, active = well fitted curve in the direction sought with a large enough effect; inconclusive = small, poorly fitted or top-dose-only effect, or another doubt; inactive = no such curve, though single readings can be large; an effect the other way counts as inactive or inconclusive. Unless noted, % is scaled to controls: 0 for no effect and ±100 for the full control effect.
SMILES,TDP1 cell noCPT,HT1080 IDH1KD tx,IL1B secr inh,TDP1 cell CPT,HT1080-NT tox
O=C(CCc1nc2ccccc2c(=O)[nH]1)Nc1nnc(SCc2ccc(Cl)cc2)s1,u,10%,16,-25%,7%
O=C1/C(=C/c2ccco2)CCc2ccccc21,-13%,1%,u,3%,7%
COc1ccc(N=Cc2c(O)n(-c3ccc(OC)cc3)c(=O)c3ccccc23)cc1,-40%,19%,-20,-28%,17%
COc1ccc(-c2noc(-c3csc([C@@H]4C[C@H](O)[C@@H](CO)O4)n3)n2)cc1OC,u,-9%,-17,u,0%
O=C(CCS(=O)(=O)c1ccccc1)Nc1ncc([N+](=O)[O-])s1,10µM*,16µM*,-76*,8.2µM*,21µM*
CCCCN(C(=O)Cn1ncc(Cl)c(Cl)c1=O)c1c(N)n(CC(C)C)c(=O)[nH]c1=O,u,u,-26,u,u
CC(C)(C)OC(=O)CNC(=O)c1nc[nH]c1C(=O)NCc1ccc(CNC(=O)OC(C)(C)C)cc1,15µM*,1%,4,18µM*,-6%
O=C(C1CCN(Cc2ccccc2)CC1)N1CCN(C/C=C/c2ccccc2)CC1,23µM*,-22%,u,u,-21%
CN(C(=O)/C(N=Nc1cccc(C(F)(F)F)c1)=C(\O)C(F)(F)F)c1ccccc1,-10%,u,28,-25%,11µM*
CCOc1ccccc1N1CCN(C(=O)c2ccc3c(c2)OCO3)CC1,u,-9%,2,u,-13%
CC(C)[C@H](CN1CCC[C@H]1CN1C(N)=NC[C@@H]1Cc1ccccc1)N1C[C@@H](Cc2ccccc2)N(CCc2ccc(Cl)c(Cl)c2)C1=N,u,1%,u,9.2µM*,-3%
O=C(CCc1nc(-c2ccccc2F)no1)Nc1ccc(Oc2ccccc2)cc1,10µM*,16µM*,20,23µM*,15µM*
O=C(C1CCC(CNS(=O)(=O)c2cccc3cccnc23)CC1)N1CCc2ccccc21 (stereo not drawn),18µM*,-24%,-8,u,-1%
O=C(CSc1nc2ccccc2s1)NC1CCCC1,8%,12%,13,10%,-1%
Cn1c(-c2ccc3c(c2)OCO3)cc(=O)c2ccccc21,-11%,0%,-6,-23%,-5%
CC(=O)c1cccc(NS(=O)(=O)c2cc3c(cc2C)n(C)c(=O)c(=O)n3C)c1,-24%,x,x,13%,x
O=C(CCCN1C(=O)c2cccc3cccc(c23)C1=O)N1CCN(c2ccccc2)CC1,u,-5%,-11,u,1%
COc1cc(C2C(=O)N(C3CCCCC3)CC(=O)N2CCc2ccccc2)ccc1OC(C)C (stereo not drawn),-28%,x,x,-25%,x
CCN(C[C@H]1N[C@@](Cc2ccccc2)(C(=O)OC)[C@H]2C(=O)N(C)C(=O)[C@@H]12)S(=O)(=O)c1ccc(C(C)(C)C)cc1,18µM*,3%,11,u,4%
CC(C)CNC(=O)c1cc([N+](=O)[O-])ccc1N1CCCCC1,23µM*,-1%,0,u,-2%
C(=C\c1ccccc1)/CN1CCN(C(c2cccs2)c2nnnn2-c2ccc3c(c2)OCCO3)CC1 (stereo not drawn),23µM*,u,-20,u,u
Cc1ccccc1C(=O)NNC(=O)c1cccc(Br)c1,1%,11%,2,3%,13%
Cc1ccc2nc(N3CCN(CCO)CC3)nc(-c3ccccc3)c2c1,u,-23%,u,u,-29%
COc1ccc(C(=O)NCC(c2ccc(Cl)cc2)N2CCCCC2)cc1 (stereo not drawn),12µM*,x,x,15µM*,x
CCn1c(SCC(=O)N2CCc3ccccc32)nnc1-c1c[nH]c2ccccc12,21µM*,-1%,-12,u,-4%
SMILES,TDP1 cell noCPT,HT1080 IDH1KD tx,IL1B secr inh,TDP1 cell CPT,HT1080-NT tox
Nc1ccc(S(=O)(=O)c2ccc(N)nc2)cc1,2%,-2%,-5,-4%,10%
CC(=O)Nc1ccc(NC(=O)CSc2nnc(NC(=O)c3ccccc3F)s2)cc1,-25%,2%,-4,-1%,-5%
CCn1c2ccccc2c2cc(N=C3SC(CC(=O)Nc4ccccc4OC)C(=O)N3C)ccc21 (stereo not drawn),26µM*,-2%,24,u,6%
CCOC(=O)C(=N/O)/C(C)=N/NC(=O)C(=O)Nc1ccc(Cl)cc1,2.1µM*,-4%,-23,4.1µM*,-26%
c1ccc(Oc2ccc(-c3ccnc4nc(N5CCOCC5)nn34)cc2)cc1,16µM*,u,-68*,15µM*,-13%
COc1ccc(OC)c(NC(=O)CCCc2nnc3n(C(C)C)c(=O)c4sccc4n23)c1,u,x,x,-17%,x
Cc1ccc(OCC(=O)NNC(=O)C(=O)N2CCCC2)c(C)c1,1%,-5%,10,0%,0%
N#Cc1c(-c2ccco2)cc(-c2ccc(F)cc2)nc1N,18µM*,-1%[9.24 µM],-2,u,-16%
Cc1sc2ncnc(N3CCC(C(=O)Nc4ccc(Cl)cc4Cl)CC3)c2c1C,18µM*,-26%,14,u,-12%
CCOc1ccc(CCNS(=O)(=O)c2c(C)nc3sc(C)cn3c2=O)cc1OCC,3%,x,x,-3%,x
O=C(OCc1ccccc1)c1cccnc1,9.4µM*,x,x,u,x
CC(C)(C)c1ccccc1NC(=O)c1cnn2c(C(F)F)cc(-c3ccccc3)nc12,-23%,x,x,-24%,x
O=[N+]([O-])c1c(NCCCO)cc(SCc2ccco2)c2nonc12,21µM*,u,-97*,15µM*,-25%
CCOC(=O)c1c(NC(=O)COC(=O)c2ccncc2)sc(C)c1C,1%,16%,0,5%,-1%
CC1CN=C(N(C(=S)Nc2ccccc2)c2cccc(C(F)(F)F)c2)S1 (stereo not drawn),u,-4%,x,1%,-4%
COc1ccc(OC)c(NC(=O)NNC(=O)CCCOc2ccc(Cl)cc2C)c1,u,u,-55*,u,-18%
COC(=O)CNC(=O)Cc1c(F)cccc1Cl,-3%,-2%,18,-10%,-5%
O=S(=O)(NC1CC1)c1ccc(S(=O)(=O)N2CCN3CCCC3C2)cc1 (stereo not drawn),-6%,9%,9,-1%,-1%
Cc1ccc(-c2cn3c(n2)sc2cc(C(=O)NCc4cccs4)ccc23)cc1,21µM*,x,x,15µM*,x
Cc1ccc(-n2ncc3c(N4CCN(Cc5ccccc5)CC4)ncnc32)cc1Cl,9.2µM*,x,x,8.2µM*,x
CCN(CC)CCOC(=O)c1ccc(NC(=O)c2cc3c(=O)n(CC)c4ccccc4c3s2)cc1,5.2µM*,x,x,5.2µM*,x
